One may read the inhibition as the relative decrease from the control value, in per cent.

What all share (type): functional
The target of assay [1] is Solute carrier family 2, facilitated glucose transporter member 1 (Homo sapiens) (UniProt P11166). The assay can be described thus: ST_JUDE_LEISH: Cytotoxicity at 2uM final concentration against transgenic Leishmania Mexicana promastigotes LmGLUT1 that are glucose transport deficient and complemented with the human glucose transporter GLUT1. Activity is measured by DNA content using SYBR green in vitro.
Sequence of Solute carrier family 2, facilitated glucose transporter member 1 (Homo sapiens) (P11166 whole entry): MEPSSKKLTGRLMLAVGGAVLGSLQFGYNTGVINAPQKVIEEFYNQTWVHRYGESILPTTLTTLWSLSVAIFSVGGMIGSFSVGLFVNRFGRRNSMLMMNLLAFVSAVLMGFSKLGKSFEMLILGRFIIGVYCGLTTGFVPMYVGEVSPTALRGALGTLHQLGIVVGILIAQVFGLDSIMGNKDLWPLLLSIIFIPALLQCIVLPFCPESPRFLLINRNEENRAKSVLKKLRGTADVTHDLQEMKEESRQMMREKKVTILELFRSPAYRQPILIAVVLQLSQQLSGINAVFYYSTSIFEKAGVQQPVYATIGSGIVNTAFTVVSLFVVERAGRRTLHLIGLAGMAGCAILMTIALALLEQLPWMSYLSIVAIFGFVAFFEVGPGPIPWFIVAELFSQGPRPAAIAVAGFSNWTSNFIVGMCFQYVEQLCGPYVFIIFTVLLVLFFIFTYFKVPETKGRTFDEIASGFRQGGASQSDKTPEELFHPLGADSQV

The target of assay [2] is Hexose transporter 1 (Plasmodium falciparum) (UniProt O97467). The assay can be described thus: ST_JUDE_LEISH: Cytotoxicity at 2uM final concentration against transgenic Leishmania Mexicana promastigotes LmPfHT that are glucose transport deficient and complemented with the Plasmodium falciparum hexose transporter. Activity is measured by DNA content using SYBR green in vitro.

Assay [3] concerns the target Glucose transporter (Leishmania mexicana) (UniProt O61059). Kind of assay: ST_JUDE_LEISH: Cytotoxicity at 2uM final concentration against transgenic Leishmania Mexicana promastigotes LmGT2 that are glucose transport deficient and complemented with the L. Mexicana glucose transporter 2. Activity is measured by DNA content using SYBR green in vitro.

`NC1CCN(c2cnn(Cc3cccc(NC(=O)Nc4ccc(-c5ccccc5)cc4)c3)c(=O)c2Cl)CC1`: the values for the inhibition in assay [1], in assay [2] and in assay [3] were 1.64%, 1.72% and 2.25%, respectively.
`COCCOc1cc(C)c(C2CCN(CCCCNC(=O)c3ccc(NC(=O)c4ccc(Cl)cc4)cc3)CC2)cc1C`: the values for the inhibition in assay [1], in assay [2] and in assay [3] were 8.26%, 7.14% and 8.98%, respectively.
Regarding `COc1ccc(CCNCc2cc3c(C(C)(C)C)nn(-c4ccc(Cl)cc4)c3[nH]c2=O)cc1OC`, the results for the inhibition in assay [1], in assay [2] and in assay [3] were -2.79%, -2.78% and -5.42%, respectively.
The matching figures for `COc1ccc2ncc(C#N)c(CCN3CCC(NCc4cnc5c(c4)OCCO5)CC3)c2n1`: 11.4%, 15.9% and 6.56%.
For the compound `COc1ccccc1N1CCN(C(C(=O)NCc2cccc(F)c2)c2ccc(C)cc2)CC1` (stereo unspecified), the inhibition in assay [1] is 2.99%; in assay [2] it was 3.56%; in assay [3] it was -1.92%.
For `COc1ccc(-c2cnc3ccc(NCc4ccc(F)cc4)nn23)cc1OC`, the results for the inhibition in assay [1], in assay [2] and in assay [3] were 4.06%, 4.1% and 1.96%, respectively.
With `Cc1ccc(C)c2sc(N(CCCn3ccnc3)C(=O)C=Cc3cccs3)nc12`, the values for the inhibition in assay [1], in assay [2] and in assay [3] were 1.74%, 2.3% and -1.56%, respectively.
The matching figures for `COc1cccc2c(Nc3ccccc3C)nc(Nc3ccccc3C)nc12`: 19.6%, 16.8% and 4.14%.
The like results for `CC(=NNC(S)=NCCc1ccccc1)c1ccccn1` were, in that order, 57.4%, 68% and 23.6%.
On to `O=C(NCc1ccccc1)OC1CNCCC1c1ccc(C(O)Cc2ccccc2)cc1` (stereo unspecified), for which the inhibition in assay [1] was 1.68%; in assay [2], 1.62%; in assay [3], 2.32%.
Regarding `O=C(NC1CCN(CCN2CCc3ccccc3CC2)CC1)c1ccc(-c2ccc(C(F)(F)F)cc2)cc1`, the inhibition came out at 5.74% in assay [1], 9.69% in assay [2] and 4.56% in assay [3].
Take `CN(Cc1cccc(C#N)c1)C1CCN(c2cc(NC(=O)c3cccc(F)c3)ccn2)CC1`: the values for the inhibition in assay [1], in assay [2] and in assay [3] were 3.81%, 5.32% and 4.33%, respectively.
For `CNCCNCc1cccc(-c2ccc(-c3nc4ccccc4[nH]3)s2)c1`, the values for the inhibition in assay [1], in assay [2] and in assay [3] were 1.51%, 1.53% and 5.06%, respectively.
The matching figures for `Cc1cccc2nc(-c3ccc(-c4cccc(NC(=O)Nc5ccsc5)c4)s3)[nH]c12`: 0.98%, 2.82% and 1.03%.
The matching figures for `CN(C)CCC(O)C=C(c1ccc(Cl)cc1)c1ccc(Cl)cc1` (stereo unspecified): 9.31%, 7.5% and 4.86%.
Turning to `Fc1ccccc1C=NN=c1cc[nH]c2ccccc12`, the inhibition in assay [1] is 4.61%; in assay [2], 4.39%; in assay [3] it was 4.15%.
Consider `Cc1cccc(C(=O)Nc2ccnc(N3CCC(N(C)Cc4cccc(C#N)c4)CC3)c2)c1`, for which the inhibition is 4.5% in assay [1], 5.56% in assay [2] and 4.5% in assay [3].
Consider `COc1ccc(C2N=C(N)N=C(N)N2c2ccc(Cl)cc2)cc1OC` (stereo unspecified), for which the inhibition in assay [1] stood at 2.61%; in assay [2], 2.52%; in assay [3] it was 2.93%.
As to `Fc1ccc2ncc(Cl)c(CCN3CCC(NCc4cc5c(cn4)OCCO5)CC3)c2c1`, the inhibition in assay [1] was 11%; in assay [2], 11.7%; in assay [3], -0.41%.
The like results for `Cc1ccc2nc(N/C(N)=N/C(=O)NC3CCCCC3)nc(C)c2c1` were, in that order, 3.24%, 4.89% and 2.16%.
On to `O=C(O)C1CC(=O)N(c2ccc(Cl)cc2)C1` (stereo unspecified), for which the inhibition was -1.68% in assay [1], -0.45% in assay [2] and -1.26% in assay [3].
`Nc1c(Cl)cc(C(O)CNCCCCCOCCCc2ccc3ncccc3c2)cc1Cl` (stereo unspecified): the inhibition in assay [1] came to 5.88%; in assay [2] it was 5.02%; in assay [3] it was 4.94%.
The like results for `Cc1ccc(-c2cc(C(=O)Nc3ccc(S(=O)(=O)N4CCCC(C)C4)cc3)[nH]n2)c(O)c1` (stereo unspecified) were, in that order, -1.53%, -1.98% and -1.01%.
Take `Cc1cccc2nc(-c3cccc(-c4ccc(NC(=O)C5CCN(C)CC5)cc4)c3)[nH]c12`: the figures for the inhibition in assay [1], in assay [2] and in assay [3] were 5.38%, 2.27% and 7.2%, respectively.
For the compound `Oc1ccccc1Nc1nc(NCc2ccco2)c2ccccc2n1`, the inhibition worked out at 15.3% in assay [1], 13.6% in assay [2] and 4.56% in assay [3].
Take `O=C(CCCC(=O)Nc1ccc(C2=NCCN2)cc1)Nc1ccc(C2=NCCN2)cc1`: the results for the inhibition in assay [1], in assay [2] and in assay [3] were 0.86%, 0.54% and -0.14%, respectively.
Take `Cn1c(Nc2cc(C(C)(C)C)on2)nc2cc(Nc3ccnc(Nc4cccc(CS(C)(=O)=O)c4)n3)ccc21`: the inhibition was 0.14% in assay [1], 2.81% in assay [2] and -0.39% in assay [3].
As for `Clc1ccc(CNc2ccnc(NCc3ccc4c(c3)OCCCO4)n2)c(Cl)c1`, the inhibition amounted to 4.44% in assay [1], 5.76% in assay [2] and 3.69% in assay [3].
For the compound `Cc1ccc(F)c(OCC2CCCN(c3ccc(C(=O)NC4CC4)cn3)C2)c1` (stereo unspecified), the inhibition in assay [1] worked out at 3.46%; in assay [2], 4.3%; in assay [3], 2.18%.
As for `Cc1[nH]cc(Br)c(=O)c1-c1ccc(Oc2ccccc2)cc1`, the results for the inhibition in assay [1], in assay [2] and in assay [3] were 2.07%, 2.3% and 1.32%, respectively.
The like results for `Cc1ccc(C(C)C)c(Oc2cnc(NC(CO)c3ccccc3)nc2N)c1` (stereo unspecified) were, in that order, 9.07%, 8.83% and 8.45%.
Turning to `O=C(Cc1cccc(O)c1)NCC(Cc1ccc(O)cc1)c1ccccc1` (stereo unspecified), the inhibition is 0.64% in assay [1], -0.06% in assay [2] and 0.22% in assay [3].
For the compound `CCOc1ccccc1C1CCN(CCCCNC(=O)c2ccc(NC(=O)c3ccc(Cl)cc3)cc2)CC1`, the inhibition in assay [1] is 10.6%; in assay [2], 7.51%; in assay [3], 10.8%.
Turning to `Cc1ccc2nc(N(CCCn3ccnc3)C(=O)C=Cc3cccs3)sc2c1`, the inhibition in assay [1] is 0.75%; in assay [2] it was 1.84%; in assay [3], -2.73%.
Turning to `O=[N+]([O-])c1ccc(C(O)CNCCc2ccccc2)cc1OCc1ccccc1` (stereo unspecified), the inhibition was found to be 14.1% in assay [1], 14% in assay [2] and 15% in assay [3].
With `CN(c1ccc(NC(=O)Nc2cccc(Cl)c2)cc1)c1ccnc(N)n1`, the inhibition in assay [1] is -0.39%; in assay [2], 1.34%; in assay [3] it was -0.01%.
Regarding `COc1ccc(NC(=O)c2ccc(-c3nc(-c4ccccc4)cs3)cc2)cc1N1CCN(C)CC1`, the results for the inhibition in assay [1], in assay [2] and in assay [3] were 9.73%, 8.4% and 9.79%, respectively.

(Values after ChEMBL document CHEMBL3433997, “St. Jude Leishmania screening dataset” (2016).)
